The results in this text go back to PubChem BioAssay (Tox21).

Molecules are shown by their SMILES. Several values for one entry are separate records, joined by “and”; a condition that tells them apart may be missing. Identical values can stand only once. Results filed as inconclusive are left out. A structure can be active in one record and inactive in another. Activity calls are given as the source filed them. Unless noted, calls come from the whole dose curve; as a rule, active = well fitted curve in the direction sought with a large enough effect in the repeat runs; inconclusive = weak or mixed curves; inactive = no such curve, though single readings can be large; an effect the other way counts as inactive or inconclusive.

Assay [1] can be described thus: qHTS assay to test for compound auto fluorescence at 535 nm (green) in HEK293 cells (AID 720680).
Assay [2] in a line: qHTS assay to test for compound auto fluorescence at 460 nm (blue) in HEK293 cell free culture (AID 720681). The essentials:
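Test compounds were pinned into cell-free culture medium (DMEM with 10% FBS) and fluorescence was read directly at Ex/Em 405/460 nm. Signals were expressed as fluorescence equivalents of triamterene, with DMSO vehicle as control.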

Assay [3] is described as follows: qHTS assay to test for compound auto fluorescence at 535 nm (green) in HEK293 cell free culture (AID 720682). The essentials: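 Steps: dispense DMEM/10% FBS into empty wells; pin in compound or DMSO; measure fluorescence at 485/535 nm. Values are fluorescein equivalents.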
The nature of assay [4]: qHTS assay to test for compound auto fluorescence at 590 nm (red) in HEK293 cell free culture (AID 720683). The method, boiled down:
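Tox21 10K library compounds were pinned into cell-free DMEM with 10% FBS and fluorescence was read at excitation 540 nm. Activity is expressed as Rose Bengal sodium equivalency.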
(In general: In qHTS, concentration-response curves come from the screen itself.)

The nature of assay [5]: qHTS assay to test for compound auto fluorescence at 590 nm (red) in HepG2 cell free culture (AID 720684). The essentials: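 Readout: intrinsic compound fluorescence at 590 nm emission after 540 nm excitation, scaled to Rose Bengal sodium. Matrix was cell-free MEM with 10% FBS; DMSO vehicle wells served as control.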
The nature of assay [6]: qHTS assay to test for compound auto fluorescence at 460 nm (blue) in HepG2 cell free culture (AID 720685). The essentials: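 Cell-free plates of MEM plus 10% FBS received 23 nL compound or DMSO vehicle; blue-channel (405/460 nm) intensity scored against triamterene as reference fluorophore.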
Assay [7] is described as follows: qHTS assay to test for compound auto fluorescence at 535 nm (green) in HepG2 cell free culture (AID 720686).
The nature of assay [8]: qHTS assay to test for compound auto fluorescence at 460 nm (blue) in HepG2 cells (AID 720687). The essentials:
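Cells (2,000/well in MEM with 10% FBS) attached overnight at 37 C, then were exposed to compound or DMSO for 1 hr at 37 C, 5% CO2. Fluorescence read at Ex/Em 405/460 nm, expressed as triamterene-equivalent signal.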

Assay [9] can be described thus: qHTS assay to identify small molecule antagonists of the glucocorticoid receptor (GR) signaling pathway - cell viability counter screen (AID 720693). Note: nearly all actives have a fitted effect of over 55% in size. Note: potency is the fitted concentration of half-maximal effect.
A short description of assay [10]: qHTS assay for identifying genotoxic compounds that show differential cytotoxicity against isogenic chicken DT40 cell lines with known DNA damage response pathways - Rev3 mutant cell line (AID 743014). Note: nearly all actives have a fitted effect of over 55% in size. Note: potency is the fitted concentration of half-maximal effect.
Assay [11] is described as follows: qHTS assay for identifying genotoxic compounds that show differential cytotoxicity against isogenic chicken DT40 cell lines with known DNA damage response pathways - Rad54/Ku70 mutant cell line (AID 743015). Note: nearly all actives have a fitted effect of over 60% in size. Note: potency is the fitted concentration of half-maximal effect.
The nature of assay [12]: qHTS assay to identify small molecule antagonists of the androgen receptor (AR) signaling pathway - cell viability counter screen (AID 743033; note: nearly all actives have a fitted effect of over 45% in size; note: potency is the fitted concentration of half-maximal effect).
Assay [13] is described as follows: qHTS assay to identify small molecule antagonists of the androgen receptor (AR) signaling pathway using the MDA cell line - cell viability counter screen (AID 743041; note: nearly all actives have a fitted effect of over 45% in size; note: potency is the fitted concentration of half-maximal effect). The essentials: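 qHTS viability read-out; MDA-kb2 AR-luc; R1881-stimulated; 16 h exposure at 37C, 0% CO2; CellTiter-Fluor, 30 min; fluorescence intensity.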
A short description of assay [14]: qHTS assay for identifying genotoxic compounds that show differential cytotoxicity against isogenic chicken DT40 cell lines with known DNA damage response pathways - wild type cell line (AID 743012). Note: nearly all actives have a fitted effect of over 60% in size. Note: potency is the fitted concentration of half-maximal effect. The method, boiled down: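 Viability of DNA repair-proficient chicken DT40 cells was assessed by CellTiter-Glo luminescence following 40 h compound exposure at 37 C/5% CO2.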

Assay [15] addresses Glucocorticoid receptor (Homo sapiens) (UniProt P04150). Kind of assay: qHTS assay to identify small molecule agonists of the glucocorticoid receptor (GR) signaling pathway (AID 720691; active = well fitted activation curve with a large enough effect in the signal ratio in the repeat runs, not every such curve was filed as active; the % refers to the signal ratio). The method, boiled down: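 Compounds in DMSO, alongside positive controls, were added to GR-bla HeLa reporter cells and incubated 18 h at 37 C; GRE-driven beta-lactamase was detected by fluorescence after 2 h with FRET substrate at room temperature.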

The target is the same in assay [16]. Briefly: qHTS assay to identify small molecule antagonists of the glucocorticoid receptor (GR) signaling pathway (AID 720692; active = well fitted inhibition curve with a large enough effect in the signal ratio in the repeat runs, not every such curve was filed as active; the % refers to the signal ratio). The method, boiled down: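 In a 1536-well cell format, compounds were added 4 h after seeding GR-bla HeLa cells, together with dexamethasone at 5 nM final; reporter activity was measured by FRET-substrate fluorescence following 18 h at 37 C.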
% is set by controls: 0 for no effect and ±100 for the full control effect.

Sequence of Glucocorticoid receptor (Homo sapiens) (P04150 whole entry, looked up): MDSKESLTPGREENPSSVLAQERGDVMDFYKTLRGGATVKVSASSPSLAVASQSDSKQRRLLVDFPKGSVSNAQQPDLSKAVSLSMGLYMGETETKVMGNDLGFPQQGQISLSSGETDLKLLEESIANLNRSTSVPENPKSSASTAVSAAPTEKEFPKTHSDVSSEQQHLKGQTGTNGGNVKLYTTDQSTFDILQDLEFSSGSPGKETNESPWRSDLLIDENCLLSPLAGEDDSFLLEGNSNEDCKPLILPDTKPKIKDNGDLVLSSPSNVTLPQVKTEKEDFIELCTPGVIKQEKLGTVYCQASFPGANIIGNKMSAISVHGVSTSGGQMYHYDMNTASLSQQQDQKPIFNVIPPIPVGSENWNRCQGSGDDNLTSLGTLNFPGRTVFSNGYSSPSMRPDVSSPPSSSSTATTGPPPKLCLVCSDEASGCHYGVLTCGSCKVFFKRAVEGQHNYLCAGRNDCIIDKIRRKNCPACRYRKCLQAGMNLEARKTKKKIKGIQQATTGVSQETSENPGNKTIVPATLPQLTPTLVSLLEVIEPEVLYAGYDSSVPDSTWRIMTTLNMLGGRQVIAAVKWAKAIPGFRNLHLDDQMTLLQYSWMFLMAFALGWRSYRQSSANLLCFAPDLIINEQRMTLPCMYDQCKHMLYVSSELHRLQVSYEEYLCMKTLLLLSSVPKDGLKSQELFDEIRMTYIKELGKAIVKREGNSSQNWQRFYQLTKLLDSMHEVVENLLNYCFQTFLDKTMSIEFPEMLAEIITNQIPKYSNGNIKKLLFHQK

In the case of `CC(=O)O`, the call in assay [1], in [2], in assay [3], in [4], in assay [5] and in assay [6] was inactive. Moreover, the result in assay [7] and in assay [8] was inactive. Further, the Potency entry in assay [9], in assay [10], in assay [11], in assay [12] and in [13] was “inactive” throughout.
With `CCn1cc[n+](C)c1C`, the outcome in assay [1], in assay [2], in [3], in assay [4], in assay [5] and in assay [6] was inactive. Moreover, the molecule was classed as inactive in [7] and in assay [8]. Moreover, the Potency entry in assay [9], in assay [14], in assay [10], in [11], in assay [12] and in assay [13] was “inactive” each time.
Turning to `CCCCn1cc[n+](C)c1C`, the molecule was classed as inactive in [1], in assay [2], in assay [3], in assay [4], in [5] and in assay [6]. The result in assay [7] and in assay [8] was inactive. Moreover, the Potency result in assay [9], in [10], in assay [11], in [12] and in assay [13] was “inactive” each time.
Regarding `O=S(=O)(O)O`, the outcome in [1], in assay [2], in [3], in assay [4], in assay [5] and in assay [6] was inactive. The result in assay [7] and in assay [8] was inactive. The Potency result in assay [9], in assay [12] and in [13] was “inactive” throughout. Further, the Potency entry in [14] is “inactive and 27.3 µM (active)”; in assay [10], “inactive and 61.1 µM (active)”; in [11], “inactive and 48.6 µM (active)”.
Regarding `CCOP(=S)(OCC)Oc1ccc2c(C)c(Cl)c(=O)oc2c1`, the molecule was classed as inactive in assay [1], in assay [2], in assay [3], in assay [4], in assay [5] and in [6]. For the same molecule, the result in assay [7], in [8] and in assay [15] was inactive. For the same molecule, the Potency entry in [9], in assay [12] and in [13] was “inactive” in each case. Also, the Potency entry in assay [10] is “inactive and 19.3 µM (active)”; in assay [11] it was “inactive and 17.2 µM (active)”.
As to `CCCC[N+]1(C)CCCCC1`, the call in assay [1], in assay [2], in assay [3], in assay [4], in assay [5] and in assay [6] was inactive. Besides, the molecule was called inactive in assay [7] and in assay [8]. In addition, the Potency result in [9], in assay [14], in assay [10], in assay [11], in assay [12] and in assay [13] was “inactive” throughout.
Consider `CCC[N+]1(C)CCCCC1`, for which the outcome in assay [1], in assay [2], in assay [3], in assay [4], in [5] and in assay [6] was inactive. The molecule was classed as inactive in assay [7] and in assay [8]. The Potency entry in [9], in assay [10], in assay [11], in [12] and in assay [13] was “inactive” in each case.
For `CNC`, the result in assay [1], in assay [2], in assay [3], in assay [4], in assay [5] and in assay [6] was inactive. Further, the call in assay [7], in [8] and in assay [15] was inactive. In addition, the Potency entry in assay [16], in assay [9], in [12] and in [13] was “inactive” each time.
Turning to `CCCC[N+]1(C)CCCC1`, the molecule was called inactive in assay [1], in assay [2], in assay [3], in assay [4], in assay [5] and in assay [6]. Besides, the result in assay [7] and in assay [8] was inactive. Moreover, the Potency result in assay [9], in assay [10], in assay [11], in assay [12] and in assay [13] was “inactive” throughout.
Take `CCCCCCCCCCCCCC[P+](CCCCCC)(CCCCCC)CCCCCC`: the molecule was classed as inactive in assay [1], in [2], in assay [3], in assay [4], in [5] and in assay [6]. The molecule was called inactive in [7], in [8] and in assay [15]. The Potency in assay [9] is 12.4 µM (active) and 11.1 µM (active); in assay [10], 7.73 µM (active) and 6.16 µM (active) and inactive; in assay [11], 6.14 µM (active) and 6.16 µM (active) and inactive; in [12] it was 982 nM (active) and 3.92 µM (active) and 346 nM (active).
As for `CCCCn1cc[n+](C)c1`, the call in assay [1], in [2], in assay [3], in [4], in assay [5] and in [6] was inactive. The call in assay [7] and in assay [8] was inactive. In addition, the Potency entry in [9], in assay [14], in assay [10], in [11], in assay [12] and in assay [13] was “inactive” each time.
Consider `CC[n+]1ccccc1`, for which the molecule was called inactive in assay [1], in assay [2], in assay [3], in assay [4], in [5] and in assay [6]. Also, the outcome in [7] and in [8] was inactive. Also, the Potency entry in assay [9] is “inactive”. Besides, the Potency result was “inactive and 171 nM (active)” in assay [10]; “inactive and 136 nM (active)” in [11]; “inactive and 21.7 µM (active)” in [12].
Turning to `Cc1cc(-c2ccc(N)c(C)c2)ccc1N`, the molecule was classed as inactive in [1], in assay [2], in assay [3], in [4], in [5] and in [6]. The call in assay [7] and in assay [8] was inactive. The Potency entry in assay [9], in assay [12] and in assay [13] was “inactive” in each case. The Potency result in assay [10] is “inactive and 34.3 µM (active)”; in assay [11], “inactive and 60.9 µM (active)”.
Turning to `Oc1ccccc1-c1ccccc1`, the outcome in assay [1], in assay [2], in [3], in [4], in assay [5] and in [6] was inactive. Moreover, the outcome in assay [7] and in [8] was inactive. The Potency entry in [9], in [10], in assay [11], in assay [12] and in assay [13] was “inactive” throughout.
For `CCCCCCCCn1cc[n+](C)c1`, the call in assay [1], in assay [2], in assay [3], in [4], in assay [5] and in [6] was inactive. The molecule was called inactive in assay [7] and in [8]. Besides, the Potency entry in assay [9] is “inactive”. For the same molecule, the Potency in [11] was 607 nM (active) [middle of 4 runs]; in assay [12] it was 15.4 µM (active) and 11.1 µM (active); in assay [13], 2.71 µM (active) and 1.53 µM (active) and 1.55 µM (active).
On to `CN(C)[C@@H]1C(=O)C(C(N)=O)=C(O)[C@@]2(O)C(=O)C3=C(O)c4c(O)cccc4[C@@](C)(O)[C@H]3[C@H](O)[C@@H]12`, for which the outcome in [1], in assay [2], in [3], in [4], in assay [5] and in assay [6] was inactive. Moreover, the outcome in [7] and in assay [8] was inactive. The Potency result in [9], in assay [12] and in [13] was “inactive” in each case. Besides, the Potency result is “inactive and 68 µM (active) and 43.3 µM (active)” in assay [14]; “inactive and 43.3 µM (active)” in assay [10]; “inactive and 48.6 µM (active)” in [11].
As for `COCC(=O)N(c1c(C)cccc1C)C(C)C(=O)OC` (stereo not given), the molecule was called inactive in assay [1], in assay [2], in assay [3], in assay [4], in [5] and in assay [6]. Also, the molecule was classed as inactive in [7] and in assay [8]. The Potency entry in assay [9], in assay [11], in [12] and in assay [13] was “inactive” throughout. Also, in assay [10], the Potency entry is “inactive and 61 µM (active)”.
